Screening results as filed in PubChem BioAssay.
NS1 inh: inhibitors of influenza NS1 protein function. Potency, µM (highest dose often 46.1 µM). AID 2326. 270,000 tested, 0.4% active; calls by dose curve; further: actives are rising curves; nearly all actives have a fitted effect of over 50% in size
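Recovery from NS1-induced slow growth read by OD600 in budding yeast switched to galactose assay medium (pH 6.0, -URA) at 1:100 dilution. Compound 23 nl per well; the matching strain lacking NS1 serves as control.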
CHX counter: counter-screen hit for Shiga toxin inhibitors, cycloheximide. max response, %. cell reporter, cycloheximide protein synthesis inhibition counterscreen. 300,000 tested, 12% active; in the data active means max response mostly above about 13%, no sharp cut-off; inactive means mostly below about 14%; further: read at 38.3 µM for the half of the compounds with a filed dose
SARS PLpro yeast: blocks SARS-CoV papain-like protease in a yeast assay. S. cerevisiae expressing SARS-CoV PLpro, growth rescue. Potency, µM (highest dose often 32.9 µM), usual class: activators. 330,000 tested, 0.19% active; calls by dose curve; further: nearly all actives have a fitted effect of over 55% in size
Shiga inhibitor: blocks Shiga toxin action in Vero cells; AID 2315; inhibition, % at 38.7 µM; 290,000 tested, 9.2% active; Vero cells, Shiga toxin protein synthesis inhibition reporter; in the data active means inhibition mostly above about 28%, no sharp cut-off; inactive means mostly below about 43%
Pf growth 96h: P. falciparum growth inhibition at 96 hours. P. falciparum luciferase reporter growth, 96 h. Potency, µM (highest dose often 28.7 µM), hits mostly inhibitors. 320,000 tested, 6.9% active. AID 504834
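Two parasite generations (96 h, 37 C, 5% CO2) of compound exposure in infected erythrocytes (0.05% parasitemia, 2% hematocrit). Luciferase-reporter P. falciparum; decreased luminescence indicates inhibited growth, aimed at apicoplast-acting delayed death.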
Pf growth 48h: P. falciparum growth inhibition at 48 hours (one generation). P. falciparum luciferase growth in erythrocytes, 48 h. Potency, µM (doses to about 28.7 µM), hits mostly inhibitors. 310,000 tested, 5.9% active
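Parasite viability was followed by luminescence of a genomically integrated firefly luciferase. Cultures held 0.1% parasitemia at 2% hematocrit (final), incubated under 5% CO2 at 37 C.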
Each line names hits and unclear results; the compound was inactive in the other large screens. Compounds with a hit are over-represented: about 21% of the library has one in this group of screens. Unless noted, the call rests on the fitted dose curve; in most records, active means well fitted inhibition curve with a large enough effect; inconclusive means small, poorly fitted or top-dose-only effect, or another doubt; inactive means no such curve, though single readings can be large or run the other way.

C/C(=N\NC(=S)NC1CCCCC1)c1c(F)cccc1F	Pf growth 96h 10µM (no result: NS1 inh)
Cc1cccn2c(=O)c3cc(C(=O)NCCN4CCOCC4)c(=N)n(CCN4CCOCC4)c3nc12	Pf growth 48h inconclusive
Cc1ccc(C(=O)N2CCCC(c3nc4c(nnn4Cc4ccccc4)c(=O)[nH]3)C2)cc1 (stereo not given)	Pf growth 48h 10.4µM (no result: Pf growth 96h)
CCSc1nc(-c2cccnc2)ccc1C#N	none
O=C(CN1C(=O)NC2(CCCc3ccccc32)C1=O)c1ccc(F)c(F)c1 (stereo not given)	none (no result: NS1 inh, CHX counter, Shiga inhibitor, Pf growth 96h, Pf growth 48h)
Cc1ccc(S(=O)(=O)N(C)c2ccc(OCC(=O)N3CCCCC3)cc2)cc1	Pf growth 96h inconclusive, Pf growth 48h inconclusive
O=C(CCCOc1ccccc1)NCC1CCCO1 (stereo not given)	CHX counter 28.4
CCCCNC1=CC(=O)C(=O)c2ccccc21	none
O=C(CN1C(=O)/C(=C/c2ccccc2)SC1=S)N1CCN(CCc2ccccn2)CC1	Pf growth 96h inconclusive
CCOCCn1c(=NC(=O)CSCC(=O)N2CCOCC2)sc2cc(OC)ccc21	Pf growth 96h inconclusive
CN(c1ccc(C(=O)NCCCn2ccnc2)cc1)S(C)(=O)=O	none
COCCN(C(=O)CSc1nnc(-c2cccc(F)c2)n1N)c1c(N)n(CC(C)C)c(=O)[nH]c1=O	none
O=C(CN1CCN(C(=O)c2ccco2)CC1)Nc1ccc(Cl)c(S(=O)(=O)N2CCOCC2)c1	Pf growth 48h 12µM (no result: NS1 inh)
COc1ccc(C)cc1NC(=O)Nc1ccc2c(c1)CCC2	CHX counter 24
COc1ccc(N2CCN(C(=O)COC(=O)c3cnccn3)CC2)cc1	none (no result: NS1 inh, CHX counter, Shiga inhibitor)
CCC(=O)NCCc1nc2cc(NC(=O)c3ccccc3Cl)ccc2n1C	CHX counter 32, Shiga inhibitor 62
Cn1c(N)c(C(=O)COC(=O)CC(NC(=O)c2ccccc2Cl)c2ccccc2)c(=O)n(C)c1=O (stereo not given)	Pf growth 96h inconclusive, Pf growth 48h 1.3µM (no result: NS1 inh)
COc1ccc(/C=C/c2nc(-c3ccccc3O)n[nH]2)cc1	CHX counter 70.4, Shiga inhibitor 74.0
Clc1cccc(OCc2nc(-c3ccncc3)n[nH]2)c1	none (no result: SARS PLpro yeast)
COC(=O)c1ccc(C2C(C#N)=C(C)NC3=C2C(=O)CC(C)(C)C3)cc1 (stereo not given)	Pf growth 96h 9.28µM
COC(=O)C1=C(c2ccc(Cl)c(C(F)(F)F)c2)C[C@@H]2CC[C@H]1N2C(=O)NCc1cc(C)oc1C(F)(F)F	Pf growth 96h inconclusive, Pf growth 48h 7.38µM (no result: NS1 inh, CHX counter, Shiga inhibitor)
Cn1cc(/C=C(\NC(=O)c2ccccc2Cl)C(=O)NCCCn2ccnc2)c2ccccc21	Pf growth 96h inconclusive, Pf growth 48h inconclusive
CCOC(=O)Cc1csc(NC(=O)CN2CCOCC2)n1	NS1 inh inconclusive, Pf growth 96h 9.28µM, Pf growth 48h inconclusive
COc1ccc([N+](=O)[O-])cc1NC(=O)Cn1ccc(C(F)(F)F)n1	none (no result: NS1 inh)
O=C(Cn1cc(C(F)(F)F)ccc1=O)NCC1CCCO1 (stereo not given)	none (no result: NS1 inh, CHX counter, Shiga inhibitor)
Cc1c(C(=O)Nc2ccncc2)sc2nc(-c3ccccc3)cn12	CHX counter 18, Pf growth 96h inconclusive, Pf growth 48h 4.1µM
COc1cc2[nH]c(=S)n(NC(=O)CC(C)C)c(=O)c2cc1OC	Pf growth 96h 10µM
COc1ccc(Cl)cc1NC(=O)CCNS(=O)(=O)c1cccc2nonc12	Pf growth 96h 10.4µM
CCC(=O)c1ccc(OCC(=O)OCC(=O)c2cc(C)n(C)c2C)cc1	Pf growth 96h 13.1µM, Pf growth 48h inconclusive
CCC(=O)NCCc1nc2cc(NC(=O)Nc3ccccc3)ccc2n1C	Shiga inhibitor 43
CC1CN/C(=C\C(=O)c2ccc(Cl)cc2)C(=O)N1 (stereo not given)	CHX counter 25
COc1ccccc1CCCNC(=O)C1CCC(=O)N(CCc2cccc(F)c2)C1 (stereo not given)	none
Cc1ccc(NC(=O)NCc2c(C)nn(C)c2C)cc1Cl	CHX counter 26, Shiga inhibitor 75, Pf growth 96h inconclusive
Cc1ccc(S(=O)(=O)NNC(=O)Nc2ccc(C)c(C)c2)c(C)c1	none
COc1cc(NC(=O)CSc2nc(C)cs2)cc(OC)c1	none
Cc1nn(-c2ccccc2)c(N)c1C(c1ccccc1)c1c(C)nn(-c2ccccc2)c1N	Pf growth 96h 13.1µM, Pf growth 48h inconclusive
COCCNC(=O)C(c1ccc(C)cc1)N(C(=O)CCC(=O)Nc1ccccn1)c1ccc(F)cc1 (stereo not given)	none
Cc1cc(O)c(C(C)C)cc1Cl	Pf growth 96h 15µM, Pf growth 48h inconclusive (no result: NS1 inh, SARS PLpro yeast)
Cc1c(C(=O)NCc2cccnc2)sc2nc(-c3ccccc3)cn12	CHX counter 24, Shiga inhibitor 31, Pf growth 96h inconclusive, Pf growth 48h inconclusive
COc1ccc(NC(=O)C2CC(=O)N(C)C(=Nc3ccc4c(c3)OCO4)S2)cc1 (stereo not given)	Pf growth 96h inconclusive, Pf growth 48h 10µM
O=C(Nc1nnc(C(F)(F)F)s1)c1cccnc1	CHX counter 39, Shiga inhibitor 65 (no result: Pf growth 96h)
Cc1sc(NC(=O)c2ccco2)c(C(c2cccnc2)N2CCN(c3ccc(F)cc3)CC2)c1C (stereo not given)	Pf growth 96h inconclusive, Pf growth 48h 2.08µM
CC1(C)CC(=O)C(C(N)=NC(=O)c2ccc([N+](=O)[O-])cc2)=C(O)C1	CHX counter 18 (no result: NS1 inh)
COC(CN(C)C(C(=O)NC1CCCCC1)c1ccccc1)OC (stereo not given)	none (no result: NS1 inh)
O=C(/C=C/c1ccc([N+](=O)[O-])cc1)Nc1cccnc1	CHX counter 43, Shiga inhibitor 112
COc1ccc(-c2nnc(NC(=O)Cc3ccccc3)s2)c(OC)c1	none
CCC(Oc1ccccc1)C(=O)Nc1nc2ccccc2[nH]1 (stereo not given)	CHX counter 21
Cc1cccc(N2CCN(C(=O)CCCSc3nc4ccccc4[nH]3)CC2)c1C	Pf growth 96h 9.28µM, Pf growth 48h inconclusive
O=C(Nc1nccs1)c1ccc([N+](=O)[O-])cc1Cl	Pf growth 96h 10µM
Cc1ccc2c(Cl)c(C(=O)Nc3ccc4c(c3)OCO4)sc2c1	CHX counter 19.2, Shiga inhibitor 90.5
Cc1ccc(NC(=S)N/N=C/c2c(C)nn(-c3ccccc3)c2N2CCCC2)cc1	Pf growth 96h inconclusive, Pf growth 48h 11.7µM
COC(=O)c1c(C)nn(-c2ccccc2)c1N	NS1 inh inconclusive
Cc1cccc(C)c1NC(=O)CN(C)C(=O)CC1CC2CCC1C2 (stereo not given)	none (no result: NS1 inh, CHX counter, Shiga inhibitor)
CCOCCn1c(C)c(C(=O)OCC)c2cc(O)c3ccccc3c21	Pf growth 96h 3.7µM, Pf growth 48h 2.33µM (no result: NS1 inh, CHX counter, Shiga inhibitor)
CC[C@@]1(C(=O)OC)N[C@H](CN(C)C(=O)c2ccc(F)cc2)[C@@H]2C(=O)N(C)C(=O)[C@@H]21	none (no result: NS1 inh, CHX counter, Shiga inhibitor, Pf growth 96h, Pf growth 48h)
COc1ccc(C(=O)/C=C/C(=O)N(CC(=O)NC2CCCCC2)Cc2ccccc2)c(O)c1	Pf growth 96h 2.6µM, Pf growth 48h inconclusive
